# How the values were obtained:
# Assay in all cases: DAPPL (digital affinity profiling via proximity ligation, sequencing); 10 mM Tris-HCl pH 7.5, 50 mM NaCl, 1 mM DTT, 4% glycerol, room temperature, 30 min; GST-TFs on glutathione beads, 16-mer random dsDNA library, 0.1% formaldehyde crosslink after washing; high values mean tight binding
# Conditions in all cases: protein: recombinant; tags: N-terminal GST; dsDNA, one strand shown
# [1] = molecular target: T1, FLI1 (Homo sapiens, UniProt Q01543 1-452)
# T1 sequence: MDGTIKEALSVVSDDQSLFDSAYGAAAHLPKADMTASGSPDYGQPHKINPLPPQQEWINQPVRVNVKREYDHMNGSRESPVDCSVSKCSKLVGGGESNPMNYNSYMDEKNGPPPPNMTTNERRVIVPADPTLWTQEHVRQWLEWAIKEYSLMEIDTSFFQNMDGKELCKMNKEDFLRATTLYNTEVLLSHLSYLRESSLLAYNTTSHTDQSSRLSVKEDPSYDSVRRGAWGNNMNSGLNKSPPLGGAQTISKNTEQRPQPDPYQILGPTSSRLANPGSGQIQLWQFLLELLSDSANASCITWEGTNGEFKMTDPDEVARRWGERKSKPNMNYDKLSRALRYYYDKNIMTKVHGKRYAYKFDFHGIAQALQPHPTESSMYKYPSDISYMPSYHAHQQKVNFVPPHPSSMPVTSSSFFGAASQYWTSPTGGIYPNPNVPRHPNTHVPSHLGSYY
# How it was run: (§1)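 The binding signal reported is, for every hexamer, its read frequency for a factor over its read frequency for the tag-only sample. Reads came from pools of yeast-expressed, GST-fused human transcription factors on glutathione beads, barcoded with DNA and mixed with that sample, which were incubated with 200 nmole of a random double-stranded 16-mer DNA library in Tris/NaCl/DTT/glycerol buffer at room temperature for 30 min. After washing, the pools were crosslinked with 0.1% formaldehyde, proximity-ligated with BsaI/T4 ligase for 1 h at 37 °C, PCR-amplified and sequenced on an Illumina NextSeq500.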
# [2] = molecular target: T2, ELK1 (Homo sapiens, UniProt P19419 1-428)
# T2 sequence: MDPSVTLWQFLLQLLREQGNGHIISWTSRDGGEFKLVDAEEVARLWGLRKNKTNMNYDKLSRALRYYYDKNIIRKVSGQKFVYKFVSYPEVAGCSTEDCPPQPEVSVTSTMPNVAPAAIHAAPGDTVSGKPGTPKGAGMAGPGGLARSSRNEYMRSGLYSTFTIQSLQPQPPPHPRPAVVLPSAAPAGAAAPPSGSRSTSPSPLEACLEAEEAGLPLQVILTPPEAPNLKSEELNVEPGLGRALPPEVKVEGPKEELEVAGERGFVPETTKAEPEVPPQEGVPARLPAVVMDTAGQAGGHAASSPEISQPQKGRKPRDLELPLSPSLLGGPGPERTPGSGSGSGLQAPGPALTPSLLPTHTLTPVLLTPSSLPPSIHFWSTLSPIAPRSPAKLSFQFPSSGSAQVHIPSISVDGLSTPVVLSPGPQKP
# How it was run: as §1
# [3] = molecular target: T3, GABPA (Homo sapiens, UniProt Q06546 1-454)
# T3 sequence: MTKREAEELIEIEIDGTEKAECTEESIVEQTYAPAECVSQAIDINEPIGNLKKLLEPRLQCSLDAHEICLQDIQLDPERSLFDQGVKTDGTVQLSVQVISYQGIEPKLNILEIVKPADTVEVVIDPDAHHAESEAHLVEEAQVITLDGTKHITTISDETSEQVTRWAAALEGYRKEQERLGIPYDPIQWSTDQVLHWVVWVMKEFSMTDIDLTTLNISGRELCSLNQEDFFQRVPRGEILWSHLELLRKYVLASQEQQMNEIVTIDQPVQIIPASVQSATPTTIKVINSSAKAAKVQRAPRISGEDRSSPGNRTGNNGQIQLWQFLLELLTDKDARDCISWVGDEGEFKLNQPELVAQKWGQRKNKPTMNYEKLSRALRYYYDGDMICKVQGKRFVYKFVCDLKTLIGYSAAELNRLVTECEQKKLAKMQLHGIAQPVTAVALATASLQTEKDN
# How it was run: as §1
# [4] = molecular target: T4, EHF (Homo sapiens, UniProt Q9NZC4 1-300)
# T4 sequence: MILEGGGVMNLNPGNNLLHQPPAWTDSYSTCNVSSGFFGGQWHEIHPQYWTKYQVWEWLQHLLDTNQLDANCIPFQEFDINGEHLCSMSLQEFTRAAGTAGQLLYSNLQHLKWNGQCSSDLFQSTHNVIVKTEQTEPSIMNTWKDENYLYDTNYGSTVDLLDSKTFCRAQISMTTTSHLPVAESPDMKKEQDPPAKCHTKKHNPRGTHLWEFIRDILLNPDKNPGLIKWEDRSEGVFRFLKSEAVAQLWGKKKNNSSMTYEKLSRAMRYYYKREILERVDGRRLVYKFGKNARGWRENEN
# How it was run: as §1
# [5] = molecular target: SPI1 (Homo sapiens, UniProt P17947 1-270)
# How it was run: as §1
# [6] = molecular target: SPIB (Homo sapiens, UniProt Q01892 1-262)
# How it was run: as §1
# [7] = molecular target: T5, ELK3 (Homo sapiens, UniProt P41970 1-407)
# T5 sequence: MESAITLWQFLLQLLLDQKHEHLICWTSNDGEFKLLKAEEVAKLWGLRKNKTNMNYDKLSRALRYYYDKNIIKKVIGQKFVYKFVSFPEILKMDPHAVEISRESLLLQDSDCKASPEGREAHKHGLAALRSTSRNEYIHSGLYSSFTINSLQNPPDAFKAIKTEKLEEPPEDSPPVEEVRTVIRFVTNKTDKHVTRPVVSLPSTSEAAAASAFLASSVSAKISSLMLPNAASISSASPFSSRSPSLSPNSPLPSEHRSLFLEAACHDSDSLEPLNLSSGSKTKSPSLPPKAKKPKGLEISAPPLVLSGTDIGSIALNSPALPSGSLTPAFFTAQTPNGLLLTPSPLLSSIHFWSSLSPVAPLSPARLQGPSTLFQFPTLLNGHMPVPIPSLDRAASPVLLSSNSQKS
# How it was run: as §1
# [8] = molecular target: ETV5 (Homo sapiens, UniProt P41161 1-510)
# How it was run: as §1
# [9] = molecular target: T6, SPIC (Homo sapiens, UniProt Q8N5J4 1-248)
# T6 sequence: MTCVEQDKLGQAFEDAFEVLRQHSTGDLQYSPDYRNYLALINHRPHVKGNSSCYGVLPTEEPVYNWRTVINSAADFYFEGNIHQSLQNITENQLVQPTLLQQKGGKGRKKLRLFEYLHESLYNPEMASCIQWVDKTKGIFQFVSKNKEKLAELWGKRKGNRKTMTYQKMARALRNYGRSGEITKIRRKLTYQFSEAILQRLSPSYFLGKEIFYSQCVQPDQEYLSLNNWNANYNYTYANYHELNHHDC
# How it was run: as §1
# [10] = molecular target: ELF4 (Homo sapiens, UniProt Q99607 1-663)
# How it was run: as §1
# [11] = molecular target: ETV1 (Homo sapiens, UniProt P50549 1-477)
# How it was run: as §1
# [12] = molecular target: T7, ERF (Homo sapiens, UniProt P50548 1-548)
# T7 sequence: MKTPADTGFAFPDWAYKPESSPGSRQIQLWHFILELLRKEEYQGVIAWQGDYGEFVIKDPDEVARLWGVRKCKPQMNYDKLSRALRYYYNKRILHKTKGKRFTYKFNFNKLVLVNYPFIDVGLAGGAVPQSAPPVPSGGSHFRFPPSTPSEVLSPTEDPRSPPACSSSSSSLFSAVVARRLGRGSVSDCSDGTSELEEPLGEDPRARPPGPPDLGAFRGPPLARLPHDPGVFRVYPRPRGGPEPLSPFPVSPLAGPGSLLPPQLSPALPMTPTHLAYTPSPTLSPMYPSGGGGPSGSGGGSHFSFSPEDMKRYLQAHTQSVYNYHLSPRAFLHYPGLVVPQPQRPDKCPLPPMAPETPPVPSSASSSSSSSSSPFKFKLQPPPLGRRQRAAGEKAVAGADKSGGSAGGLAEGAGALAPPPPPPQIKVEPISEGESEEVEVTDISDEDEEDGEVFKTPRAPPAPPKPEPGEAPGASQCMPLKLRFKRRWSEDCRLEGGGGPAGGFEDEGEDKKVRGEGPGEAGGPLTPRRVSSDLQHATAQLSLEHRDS
# How it was run: as §1
# [13] = molecular target: T8, ETV3L (Homo sapiens, UniProt Q6ZN32 1-361)
# T8 sequence: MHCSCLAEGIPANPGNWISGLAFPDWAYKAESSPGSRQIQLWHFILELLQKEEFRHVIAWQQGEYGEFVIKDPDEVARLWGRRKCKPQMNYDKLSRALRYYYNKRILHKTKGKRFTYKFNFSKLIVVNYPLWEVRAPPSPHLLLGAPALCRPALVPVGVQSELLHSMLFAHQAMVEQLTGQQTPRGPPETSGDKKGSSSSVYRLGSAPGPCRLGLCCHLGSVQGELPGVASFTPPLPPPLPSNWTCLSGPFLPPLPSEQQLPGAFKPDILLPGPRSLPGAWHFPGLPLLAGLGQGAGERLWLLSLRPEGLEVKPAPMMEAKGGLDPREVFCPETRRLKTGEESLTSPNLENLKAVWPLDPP
# How it was run: as §1
# [14] = molecular target: T9, ETV3 (Homo sapiens, UniProt P41162-2 1-143)
# T9 sequence: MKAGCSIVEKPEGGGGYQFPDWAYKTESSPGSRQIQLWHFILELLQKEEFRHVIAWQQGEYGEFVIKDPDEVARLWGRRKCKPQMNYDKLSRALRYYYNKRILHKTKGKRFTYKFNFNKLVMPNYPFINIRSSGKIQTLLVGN
# How it was run: as §1
# [15] = molecular target: ETV6 (Homo sapiens, UniProt P41212 1-452)
# How it was run: as §1
# ETV6, sequence (P41212 whole entry): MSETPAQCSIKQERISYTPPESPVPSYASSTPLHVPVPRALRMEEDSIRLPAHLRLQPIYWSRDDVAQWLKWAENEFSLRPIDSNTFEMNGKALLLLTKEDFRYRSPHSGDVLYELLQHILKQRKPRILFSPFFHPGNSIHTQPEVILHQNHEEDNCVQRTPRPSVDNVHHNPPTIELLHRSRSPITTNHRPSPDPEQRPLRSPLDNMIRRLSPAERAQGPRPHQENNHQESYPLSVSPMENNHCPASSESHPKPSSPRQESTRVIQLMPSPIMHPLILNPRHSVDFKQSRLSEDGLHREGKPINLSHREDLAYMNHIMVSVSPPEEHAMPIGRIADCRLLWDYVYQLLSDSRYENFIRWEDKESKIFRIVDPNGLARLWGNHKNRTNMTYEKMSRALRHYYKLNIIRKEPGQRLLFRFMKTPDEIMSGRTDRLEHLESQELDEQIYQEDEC
# SPIB, sequence (Q01892 whole entry): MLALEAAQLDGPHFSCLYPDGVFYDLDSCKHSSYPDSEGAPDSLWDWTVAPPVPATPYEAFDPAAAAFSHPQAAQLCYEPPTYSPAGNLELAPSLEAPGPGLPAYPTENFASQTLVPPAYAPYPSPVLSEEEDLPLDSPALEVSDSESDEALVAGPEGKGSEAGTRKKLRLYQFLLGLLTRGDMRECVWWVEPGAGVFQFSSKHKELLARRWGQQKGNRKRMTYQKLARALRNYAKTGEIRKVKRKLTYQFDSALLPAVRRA
# ETV5, sequence (P41161 whole entry): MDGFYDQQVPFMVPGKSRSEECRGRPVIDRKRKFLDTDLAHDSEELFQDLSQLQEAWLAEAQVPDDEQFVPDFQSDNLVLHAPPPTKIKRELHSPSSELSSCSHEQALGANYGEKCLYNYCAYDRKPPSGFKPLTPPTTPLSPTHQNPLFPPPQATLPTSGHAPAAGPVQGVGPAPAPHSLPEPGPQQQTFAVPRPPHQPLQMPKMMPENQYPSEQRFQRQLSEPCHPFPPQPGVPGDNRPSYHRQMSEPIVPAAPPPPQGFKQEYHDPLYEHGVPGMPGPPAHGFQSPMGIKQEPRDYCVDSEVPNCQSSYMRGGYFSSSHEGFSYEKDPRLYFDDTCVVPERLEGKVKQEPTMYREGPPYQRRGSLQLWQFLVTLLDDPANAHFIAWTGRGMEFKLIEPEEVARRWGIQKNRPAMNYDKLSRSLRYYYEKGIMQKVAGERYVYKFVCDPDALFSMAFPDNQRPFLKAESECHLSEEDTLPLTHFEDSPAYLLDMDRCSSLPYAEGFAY
# ETV1, sequence (P50549 whole entry): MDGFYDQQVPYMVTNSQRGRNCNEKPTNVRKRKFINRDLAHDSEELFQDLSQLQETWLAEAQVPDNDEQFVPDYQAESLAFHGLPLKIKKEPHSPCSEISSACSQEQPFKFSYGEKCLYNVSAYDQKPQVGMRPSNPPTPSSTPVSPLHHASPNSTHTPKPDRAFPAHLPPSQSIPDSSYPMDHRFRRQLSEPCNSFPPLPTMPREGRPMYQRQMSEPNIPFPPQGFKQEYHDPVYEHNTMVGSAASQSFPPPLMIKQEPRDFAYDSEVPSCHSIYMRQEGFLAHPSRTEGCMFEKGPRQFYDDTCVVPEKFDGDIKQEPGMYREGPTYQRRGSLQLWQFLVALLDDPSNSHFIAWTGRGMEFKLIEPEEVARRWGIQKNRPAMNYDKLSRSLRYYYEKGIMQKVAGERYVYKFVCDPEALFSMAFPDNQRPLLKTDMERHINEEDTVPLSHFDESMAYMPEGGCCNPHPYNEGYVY
# ELF4, sequence (Q99607 whole entry): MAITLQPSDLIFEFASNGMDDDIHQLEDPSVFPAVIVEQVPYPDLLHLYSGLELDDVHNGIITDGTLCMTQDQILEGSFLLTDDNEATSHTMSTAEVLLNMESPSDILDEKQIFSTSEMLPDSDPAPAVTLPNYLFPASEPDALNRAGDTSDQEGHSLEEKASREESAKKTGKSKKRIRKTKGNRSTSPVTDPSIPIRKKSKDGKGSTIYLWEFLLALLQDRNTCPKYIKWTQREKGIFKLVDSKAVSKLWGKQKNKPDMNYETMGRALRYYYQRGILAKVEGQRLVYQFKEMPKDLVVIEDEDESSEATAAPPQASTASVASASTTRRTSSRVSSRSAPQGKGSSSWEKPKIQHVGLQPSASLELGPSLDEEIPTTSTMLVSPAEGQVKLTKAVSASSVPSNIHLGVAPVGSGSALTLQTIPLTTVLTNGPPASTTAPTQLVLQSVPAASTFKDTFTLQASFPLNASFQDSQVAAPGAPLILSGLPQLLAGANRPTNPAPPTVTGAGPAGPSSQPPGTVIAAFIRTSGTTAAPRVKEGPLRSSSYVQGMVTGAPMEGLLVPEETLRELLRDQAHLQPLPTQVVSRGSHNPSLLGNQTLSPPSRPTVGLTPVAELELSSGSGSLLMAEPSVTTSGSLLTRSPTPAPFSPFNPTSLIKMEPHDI
sequence,measurement,setting,value
GCGCGC,binding signal,[1],"1 fold enrichment (6-mer frequency, TF over GST control)"
same,binding signal,[2],"1.11 fold enrichment (6-mer frequency, TF over GST control)"
same,binding signal,[3],"1.05 fold enrichment (6-mer frequency, TF over GST control)"
same,binding signal,[4],"1.06 fold enrichment (6-mer frequency, TF over GST control)"
same,binding signal,[5],"1.05 fold enrichment (6-mer frequency, TF over GST control)"
same,binding signal,[6],"1.18 fold enrichment (6-mer frequency, TF over GST control)"
same,binding signal,[7],"1.01 fold enrichment (6-mer frequency, TF over GST control)"
same,binding signal,[8],"1.08 fold enrichment (6-mer frequency, TF over GST control)"
same,binding signal,[9],"1.15 fold enrichment (6-mer frequency, TF over GST control)"
same,binding signal,[10],"1.08 fold enrichment (6-mer frequency, TF over GST control)"
same,binding signal,[11],"1.09 fold enrichment (6-mer frequency, TF over GST control)"
same,binding signal,[12],"1.22 fold enrichment (6-mer frequency, TF over GST control)"
same,binding signal,[13],"1 fold enrichment (6-mer frequency, TF over GST control)"
same,binding signal,[14],"1.02 fold enrichment (6-mer frequency, TF over GST control)"
same,binding signal,[15],"1.03 fold enrichment (6-mer frequency, TF over GST control)"
